The values below come from PubChem BioAssay (NCATS).

Inconclusive results are not listed. Active and inactive are the calls of the source. Unless noted, calls come from the whole dose curve; as a rule, active = well fitted curve in the direction sought with a large enough effect; inconclusive = small, poorly fitted or top-dose-only effect, or another doubt; inactive = no such curve, though single readings can be large; an effect the other way counts as inactive or inconclusive.

A short description of test [1]: Primary qHTS for inhibitors of nuclear receptor binding SET domain protein 2 (NSD2) in an RCH-ACV wild type WT cells (2C) (AID 1645877). Note: % is set by controls: 0 for no effect and ±100 for the full control effect; nearly all actives have a fitted effect of over 70% in size. For orientation: Quantitative high-throughput screening tests each substance at several concentrations.
Test [2] concerns the target Glutathione peroxidase 1 (Homo sapiens) (UniProt P07203). Description: Primary qHTS Assay for Inhibitors of Recombinant Selenoprotein Glutathione Peroxidase 1 (GPX1) (AID 1845191). Note: nearly all actives have a fitted effect of over 65% in size. The procedure, abridged: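 GR-coupled assay: compounds preincubated 30 min at room temperature with GPX1, then reaction started with CHP; final 10 nM GPX1, 1 mM GSH, 0.5 mM CHP, 0.5 mM NADPH, 100 nM GR, 0.01% BSA, pH 7.5 Tris buffer. NADPH fluorescence (340/450 nm) read at 0 and 15 min.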

The nature of test [3]: qHTS drug screen for cell cycle checkpoint inhibitors in PARPi-resistant BRCA-mutant ovarian cancer cell lines. (AID 1963452; calls by dose curve). To be noted: PEO1/OlaR viability, CellTiter-Glo luminescence, 96 h, stronger effect = lower value. The procedure, abridged: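 PEO1, PEO4 and PEO1/OlaR ovarian cancer cells, 600 per well, exposed 96 h at 37C to a dilution series. Viability read by CellTiter-Glo luminescence, normalized to DMSO and empty wells; activity summarized as Z-AUC.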

Test [4] is described as follows: Primary qHTS for inhibitors of nuclear receptor binding SET domain protein 2 (NSD2) in an isogenic RCH-ACV NSD2 p.E1099K mutant (9B) (AID 1645876). Note: nearly all actives have a fitted effect of over 70% in size. Note: potency is the fitted concentration of half-maximal effect.
Test [5] concerns the target Phospholipid hydroperoxide glutathione peroxidase GPX4 (Homo sapiens) (UniProt P36969). The experiment in a line: Primary qHTS Assay for Inhibitors of Recombinant Selenoprotein Glutathione Peroxidase 4 (GPX4) (AID 1845192). Note: series mostly up to about 50 µM; % is set by controls: 0 for no effect and ±100 for the full control effect; nearly all actives have a fitted effect of over 65% in size. The procedure, abridged: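 GR-coupled assay: recombinant GPX4 preincubated 30 min with compound at room temperature; final 200 nM GPX4, 1 mM GSH, 0.5 mM cumene hydroperoxide, 0.5 mM NADPH, 100 nM GR, 0.01% BSA, pH 7.5 Tris. NADPH fluorescence (340/450 nm) read at 0 and 15 min.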

The mark [6] stands for this setting: measured here: PEO1 parental Z-AUC.

Glutathione peroxidase 1 (Homo sapiens), sequence (P07203 whole entry, looked up): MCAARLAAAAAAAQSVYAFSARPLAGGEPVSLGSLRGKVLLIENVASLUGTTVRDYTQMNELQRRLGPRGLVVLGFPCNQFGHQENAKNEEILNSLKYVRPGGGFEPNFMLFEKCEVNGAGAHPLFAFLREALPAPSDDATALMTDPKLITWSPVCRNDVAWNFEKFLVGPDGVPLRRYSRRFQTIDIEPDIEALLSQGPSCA
Phospholipid hydroperoxide glutathione peroxidase GPX4 (Homo sapiens), sequence (P36969 whole entry, looked up): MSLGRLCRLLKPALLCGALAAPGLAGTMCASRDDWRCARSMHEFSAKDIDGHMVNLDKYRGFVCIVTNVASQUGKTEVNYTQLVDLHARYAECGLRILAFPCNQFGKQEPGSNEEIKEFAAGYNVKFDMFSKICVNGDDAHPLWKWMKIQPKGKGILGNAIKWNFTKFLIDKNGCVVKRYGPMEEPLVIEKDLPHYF

For the compound `O=C(O)CNC(=O)c1ncc(-c2cccc(Cl)c2)cc1O`, the Potency result in test [1] and in test [2] was “inactive” throughout. Moreover, the Z-AUC in test [3] is -0.0287 (inactive); in test [3] (setting [6]), 0.803; in test [3] (measured here: PEO4 Z-AUC), 0.828.
Take `CC1=C(c2ccc(O)cc2)[C@H](c2ccc(OCCN3CCCCC3)cc2)Oc2cc(O)ccc21`: the Potency entry in test [4] and in test [5] was “inactive” in each case. Moreover, the Z-AUC in test [3] is 0.716 (inactive); in test [3] (setting [6]), 0.402; in test [3] (measured here: PEO4 Z-AUC) it was -0.752.
Take `Cn1cc(C2=C(c3cn(C)c4cc([N+](=O)[O-])ccc34)C(=O)NC2=O)c2ccccc21`: the Potency in test [4] is 525 nM (active). Further, the figures for the Z-AUC in test [3], in test [3] (setting [6]) and in test [3] (measured here: PEO4 Z-AUC) were -0.69 (inactive), -0.95 and -1.21, respectively.
